Test in all cases: yeast three-hybrid, YBZ-1, SC-Leu-His + 0.5 mM 3-AT, 4 days
Holding throughout (conditions): tags: N-Gal4 AD-HA kept; label: inside an RPR1-promoter hybrid RNA with tandem MS2 sites; ssRNA

One assay has as its target PUM1 PUF domain R4-DHE (Homo sapiens, UniProt Q14671 828-1176, N971D;Q975E). Put shortly: (§1)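 A centromeric plasmid in strain YBZ-1 co-expressed Pumilio-1 PUF domain libraries, randomized at the three base-contacting residues of each repeat, with matching RNA elements; the strain carries a LexA–MS2 coat fusion and a HIS3 reporter. After four days on SC-Leu (input) or SC-Leu-His + 0.5 mM 3-AT (selection), the repeat regions were PCR-amplified and Illumina-sequenced. The interaction score is the log change in variant frequency from input to selection, using log2 and a pseudocount of 1 where absent.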

The target in the next assay is PUM1 PUF domain R4-SWG (Homo sapiens, UniProt Q14671 828-1176, N971S;H972W;Q975G). Put shortly: as §1
Another assay deals with PUM1 PUF domain R2-EWT (Homo sapiens, UniProt Q14671 828-1176, N899E;Y900W;Q903T). Put shortly: as §1
Another assay concerns the target PUM1 PUF domain R1-RWT (Homo sapiens, UniProt Q14671 828-1176, S863R;R864W;Q867T). Put shortly: as §1
In a further assay the target is PUM1 PUF domain R7-RNK (Homo sapiens, UniProt Q14671 828-1176, S1079R;E1083K). The method, boiled down: as §1
A further assay addresses PUM1 PUF domain R3-GPQ (Homo sapiens, UniProt Q14671 828-1176, C935G;R936P). Put shortly:
as §1

Another assay concerns the target PUM1 PUF domain R3-EFS (Homo sapiens, UniProt Q14671 828-1176, C935E;R936F;Q939S). The method, boiled down: as §1
The target of another assay is PUM1 PUF domain R5-GRC (Homo sapiens, UniProt Q14671 828-1176, C1007G;Q1011C). Put shortly: as §1
In another assay the target is PUM1 PUF domain R5-IFM (Homo sapiens, UniProt Q14671 828-1176, C1007I;R1008F;Q1011M). The method, boiled down:
as §1

The target of another assay is PUM1 PUF domain R8-WYR (Homo sapiens, UniProt Q14671 828-1176, N1122W;Q1126R). Put shortly: as §1
The target of another assay is PUM1 PUF domain R5-RQM (Homo sapiens, UniProt Q14671 828-1176, C1007R;R1008Q;Q1011M). The method, boiled down: as §1
The target in another assay is T1, PUM1 PUF domain R6-IYV (Homo sapiens, UniProt Q14671 828-1176, N1043I;Q1047V).
T1 sequence: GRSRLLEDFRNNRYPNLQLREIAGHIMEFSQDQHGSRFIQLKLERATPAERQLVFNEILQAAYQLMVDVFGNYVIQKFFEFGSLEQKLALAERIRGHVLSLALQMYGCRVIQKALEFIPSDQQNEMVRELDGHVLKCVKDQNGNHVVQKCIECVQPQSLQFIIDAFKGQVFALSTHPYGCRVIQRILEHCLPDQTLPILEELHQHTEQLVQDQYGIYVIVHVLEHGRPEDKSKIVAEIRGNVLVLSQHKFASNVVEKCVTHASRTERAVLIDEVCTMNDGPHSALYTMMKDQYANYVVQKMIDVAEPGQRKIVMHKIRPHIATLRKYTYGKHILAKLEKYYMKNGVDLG
The method, boiled down: as §1

The target of a further assay is T2, PUM1 PUF domain R6-CFC (Homo sapiens, UniProt Q14671 828-1176, N1043C;Y1044F;Q1047C).
T2 sequence: T1 sequence with I216C, Y217F, V220C
The method, boiled down:
as §1

A further assay has as its target PUM1 PUF domain R5-KHG (Homo sapiens, UniProt Q14671 828-1176, C1007K;R1008H;Q1011G). Put shortly:
as §1

Another assay concerns the target PUM1 PUF domain R5-NTR (Homo sapiens, UniProt Q14671 828-1176, C1007N;R1008T;Q1011R). The method, boiled down:
as §1

The next assay addresses PUM1 PUF domain R5-QKC (Homo sapiens, UniProt Q14671 828-1176, C1007Q;R1008K;Q1011C). The method, boiled down: as §1
A further assay has as its target T3, PUM1 PUF domain R6-CYE (Homo sapiens, UniProt Q14671 828-1176, N1043C;Q1047E).
T3 sequence: T1 sequence with I216C, V220E
The method, boiled down:
as §1

In another assay the target is PUM1 PUF domain R7-RCQ (Homo sapiens, UniProt Q14671 828-1176, S1079R;N1080C;E1083Q). The method, boiled down: as §1
The target in the next assay is PUM1 PUF domain R2-RTS (Homo sapiens, UniProt Q14671 828-1176, N899R;Y900T;Q903S). The method, boiled down:
as §1

The next assay addresses PUM1 PUF domain R1-SPK (Homo sapiens, UniProt Q14671 828-1176, R864P;Q867K). Put shortly: as §1

Substitutions are numbered along the chain they refer to.

PUM1 PUF domain R1-RWT, sequence (Q14671 828-1176 S863R/R864W/Q867T): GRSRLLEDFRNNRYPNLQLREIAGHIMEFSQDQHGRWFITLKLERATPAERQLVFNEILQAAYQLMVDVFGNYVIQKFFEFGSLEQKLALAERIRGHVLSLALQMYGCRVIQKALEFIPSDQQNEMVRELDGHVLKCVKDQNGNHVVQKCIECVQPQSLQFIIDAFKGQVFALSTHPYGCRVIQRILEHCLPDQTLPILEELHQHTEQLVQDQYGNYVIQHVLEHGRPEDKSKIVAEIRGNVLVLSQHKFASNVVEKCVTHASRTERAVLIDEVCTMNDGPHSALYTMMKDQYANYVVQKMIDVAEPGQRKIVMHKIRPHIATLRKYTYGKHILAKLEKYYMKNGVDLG
PUM1 PUF domain R7-RNK, sequence (Q14671 828-1176 S1079R/E1083K): as the sequence (Q14671 828-1176 S863R/R864W/Q867T) above, with R36S, W37R, T40Q, S252R, E256K counted along it

With “GGCUAGAACUAGUGGAUCCCCCGGCGCCCGGCGGCUCGAGCCCGGGUAAGUGUAUAUAGUCUGCAUGCCGCCGGGCGCCAUGCCUGCAGGUCGACUCUAGAAAACAUG”, the figures for the binding signal in the assay with PUM1 PUF domain R4-DHE and in the assay with PUM1 PUF domain R4-SWG were 4.57 log2 enrichment (interaction score) and 2.5 log2 enrichment (interaction score), respectively.
On to “GGCUAGAACUAGUGGAUCCCCCGGCGCCCGGCGGCUCGAGCCCGGGUAAGUGUAAAAAGUCUGCAUGCCGCCGGGCGCCAUGCCUGCAGGUCGACUCUAGAAAACAUG”, for which, in the assay with PUM1 PUF domain R2-EWT, the binding signal is 2.39 log2 enrichment (interaction score).
As to “GGCUAGAACUAGUGGAUCCCCCGGCGCCCGGCGGCUCGAGCCCGGGUAAGUGUAAAUGGUCUGCAUGCCGCCGGGCGCCAUGCCUGCAGGUCGACUCUAGAAAACAUG”, the binding signal with PUM1 PUF domain R1-RWT is 0.98 log2 enrichment (interaction score).
As to “GGCUAGAACUAGUGGAUCCCCCGGCGCCCGGCGGCUCGAGCCCGGGUAAGUAUAAAUAGUCUGCAUGCCGCCGGGCGCCAUGCCUGCAGGUCGACUCUAGAAAACAUG”, the binding signal in the assay with PUM1 PUF domain R7-RNK was 2.99 log2 enrichment (interaction score).
For the sequence “GGCUAGAACUAGUGGAUCCCCCGGCGCCCGGCGGCUCGAGCCCGGGUAAGUGUAAUUAGUCUGCAUGCCGCCGGGCGCCAUGCCUGCAGGUCGACUCUAGAAAACAUG”, the binding signal was 1.42 log2 enrichment (interaction score) in the assay with PUM1 PUF domain R3-GPQ and 4.44 log2 enrichment (interaction score) in the assay with PUM1 PUF domain R3-EFS.
In the case of “GGCUAGAACUAGUGGAUCCCCCGGCGCCCGGCGGCUCGAGCCCGGGUAAGUGUAAAUAGUCUGCAUGCCGCCGGGCGCCAUGCCUGCAGGUCGACUCUAGAAAACAUG”, the binding signal in the assay with PUM1 PUF domain R5-GRC was 4.07 log2 enrichment (interaction score); with PUM1 PUF domain R5-IFM it was 2.52 log2 enrichment (interaction score); with PUM1 PUF domain R8-WYR, 4.75 log2 enrichment (interaction score); with PUM1 PUF domain R3-GPQ, 4.19 log2 enrichment (interaction score); with PUM1 PUF domain R5-RQM, 2.06 log2 enrichment (interaction score); with PUM1 PUF domain R3-EFS, 2.99 log2 enrichment (interaction score). For the same sequence, the binding signal with PUM1 PUF domain R6-IYV is 2.91 log2 enrichment (interaction score); with PUM1 PUF domain R6-CFC, 1.34 log2 enrichment (interaction score); with PUM1 PUF domain R5-KHG it was 3.79 log2 enrichment (interaction score); with PUM1 PUF domain R7-RNK it was 2.47 log2 enrichment (interaction score).
For the sequence “GGCUAGAACUAGUGGAUCCCCCGGCGCCCGGCGGCUCGAGCCCGGGUAAGUGUCAAUAGUCUGCAUGCCGCCGGGCGCCAUGCCUGCAGGUCGACUCUAGAAAACAUG”, the binding signal with PUM1 PUF domain R5-GRC was 0.62 log2 enrichment (interaction score); with PUM1 PUF domain R5-NTR it was 5.46 log2 enrichment (interaction score); with PUM1 PUF domain R5-RQM, 4.46 log2 enrichment (interaction score).
Take “GGCUAGAACUAGUGGAUCCCCCGGCGCCCGGCGGCUCGAGCCCGGGUAAGUGAAAAUAGUCUGCAUGCCGCCGGGCGCCAUGCCUGCAGGUCGACUCUAGAAAACAUG”: the binding signal with PUM1 PUF domain R6-CFC is 4.06 log2 enrichment (interaction score).
With “GGCUAGAACUAGUGGAUCCCCCGGCGCCCGGCGGCUCGAGCCCGGGUAAGUGUUAAUAGUCUGCAUGCCGCCGGGCGCCAUGCCUGCAGGUCGACUCUAGAAAACAUG”, the binding signal with PUM1 PUF domain R5-GRC was 4.6 log2 enrichment (interaction score); with PUM1 PUF domain R5-QKC it was 3.74 log2 enrichment (interaction score).
“GGCUAGAACUAGUGGAUCCCCCGGCGCCCGGCGGCUCGAGCCCGGGUAAGUGUACAUAGUCUGCAUGCCGCCGGGCGCCAUGCCUGCAGGUCGACUCUAGAAAACAUG”: the binding signal with PUM1 PUF domain R4-DHE is 2.01 log2 enrichment (interaction score).
For “GGCUAGAACUAGUGGAUCCCCCGGCGCCCGGCGGCUCGAGCCCGGGUAAGUGGAAAUAGUCUGCAUGCCGCCGGGCGCCAUGCCUGCAGGUCGACUCUAGAAAACAUG”, the binding signal with PUM1 PUF domain R6-CYE is 2.53 log2 enrichment (interaction score).
For “GGCUAGAACUAGUGGAUCCCCCGGCGCCCGGCGGCUCGAGCCCGGGUAAGUCUAAAUAGUCUGCAUGCCGCCGGGCGCCAUGCCUGCAGGUCGACUCUAGAAAACAUG”, the binding signal is 2.3 log2 enrichment (interaction score) with PUM1 PUF domain R7-RCQ and 3.45 log2 enrichment (interaction score) with PUM1 PUF domain R7-RNK.
“GGCUAGAACUAGUGGAUCCCCCGGCGCCCGGCGGCUCGAGCCCGGGUAAGUGUAAGUAGUCUGCAUGCCGCCGGGCGCCAUGCCUGCAGGUCGACUCUAGAAAACAUG”: the values for the binding signal in the assay with PUM1 PUF domain R3-GPQ and with PUM1 PUF domain R3-EFS were 3.73 log2 enrichment (interaction score) and 3.82 log2 enrichment (interaction score), respectively.
In the case of “GGCUAGAACUAGUGGAUCCCCCGGCGCCCGGCGGCUCGAGCCCGGGUAAGCGUAAAUAGUCUGCAUGCCGCCGGGCGCCAUGCCUGCAGGUCGACUCUAGAAAACAUG”, in the assay with PUM1 PUF domain R8-WYR, the binding signal is 4.97 log2 enrichment (interaction score).
For the sequence “GGCUAGAACUAGUGGAUCCCCCGGCGCCCGGCGGCUCGAGCCCGGGUAAGUGUAAAUUGUCUGCAUGCCGCCGGGCGCCAUGCCUGCAGGUCGACUCUAGAAAACAUG”, the binding signal in the assay with PUM1 PUF domain R1-RWT is 4.77 log2 enrichment (interaction score).
“GGCUAGAACUAGUGGAUCCCCCGGCGCCCGGCGGCUCGAGCCCGGGUAAGUGUAAAGAGUCUGCAUGCCGCCGGGCGCCAUGCCUGCAGGUCGACUCUAGAAAACAUG”: the binding signal in the assay with PUM1 PUF domain R2-RTS was 3.27 log2 enrichment (interaction score).
With “GGCUAGAACUAGUGGAUCCCCCGGCGCCCGGCGGCUCGAGCCCGGGUAAGUGUGAAUAGUCUGCAUGCCGCCGGGCGCCAUGCCUGCAGGUCGACUCUAGAAAACAUG”, in the assay with PUM1 PUF domain R5-GRC, the binding signal is 1.57 log2 enrichment (interaction score).
Turning to “GGCUAGAACUAGUGGAUCCCCCGGCGCCCGGCGGCUCGAGCCCGGGUAAGUGUAAAUCGUCUGCAUGCCGCCGGGCGCCAUGCCUGCAGGUCGACUCUAGAAAACAUG”, the binding signal with PUM1 PUF domain R1-SPK is 2.31 log2 enrichment (interaction score); in the assay with PUM1 PUF domain R1-RWT, 5.45 log2 enrichment (interaction score).

The values above are taken from PMC8384837, “Expanding the binding specificity for RNA recognition by a PUF domain”.
